In PubChem BioAssay (NCI):
Compounds without any hit were thinned out: in the full panel of roughly 83,000, 20% have a hit.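 Cell lines were cultured in 96-well plates, exposed to a single compound concentration, and assessed for percent growth 48 hours later.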 Values without a mark were called inactive. Calls of active or inactive are those of the source. How the source made its calls: active means growth percent below 10; inactive means the rest.

Tests used:
Assay in all cases: NCI-60 one-dose screen, 48 h (100 = growth as untreated, 0 = no growth, -100 = all killed)
Conditions in all cases: 10 µM unless noted
[1] = test system: T-47D breast
[2] = test system: BT-549 breast
[3] = test system: MDA-MB-435 melanoma
[4] = test system: SW-620 colon
[5] = test system: MCF7 breast
[6] = test system: HCT-116 colon
[7] = test system: HCC-2998 colon
[8] = test system: KM12 colon

SMILES	growth [1]	growth [2]	growth [3]	growth [4]	growth [5]	growth [6]	growth [7]	growth [8]
CCN(CC)CCOc1ccc(Nc2ncc3cc(-c4ccc(O)cc4)c(=O)n(C)c3n2)cc1	67.4%	30.1%	61.1%	-33.7% (active)	51.5%	32%	86.8%	37.2%
COc1cc(-c2nc3ccc(C)cc3[nH]2)ccc1OCC(=O)N=Nc1c(O)[nH]c2ccc(Cl)cc12	-43.2% (active)	68.5%	-2.5% (active)	-58.9% (active)	-64.9% (active)	-34.9% (active)	-32.5% (active)	-40.1% (active)
Cc1ccc(N=Nc2c(N)nn(-c3ccccc3)c2N)cc1	21.5%	-3.98% (active)	-52.1% (active)	23.2%	7.61% (active)	15.6%	46.1%	27.6%
CCOC(=O)c1c(NC(=O)c2ccc(C(C)(C)C)cc2)sc2cc(O)ccc12	82.7%	94.7%	97.4%	91.7%	88.4%	92.7%	104%	86%
COc1cccc(/C=C/C(=O)c2cc3c(N)c(C(=O)Nc4ccccc4C)sc3nc2C)c1	56.2%	37.8%	-26.3% (active)	1.68% (active)	7.39% (active)	41.8%	35.1%	27.4%
CC(C)c1ccc(C(=O)Nc2sc3cc(O)ccc3c2C#N)cc1	36.4%	20.8%	-42.9% (active)	28.7%	13.8%	15%	60.3%	21%
Cc1cc2nc3c4ccccc4n(CCN(C)C)c3nc2cc1C	32.2%	53.1%	8.26% (active)	-30.8% (active)	-0.456% (active)	7.19% (active)	22.1%	17.4%
CCOC(=O)C(=Cc1cccc(C#N)c1)C(=O)OCC	38.8%	71.2%	55.4%	27.9%	24.3%	20.9%	110%	54.8%
CC1=C(C(=O)n2c3ccccc3c3ccccc32)C(c2cccc([N+](=O)[O-])c2)C(C(=O)n2c3ccccc3c3ccccc32)=C(C)N1	80.5%	102%	117%	100%	94.8%	91.8%	102%	94.8%
COc1cccc(NC(=O)c2cccc(C3CCc4c(cc(OC)c(OC)c4OC)O3)c2)c1 (configuration not stated)	20.5%	41.5%	79.6%	100%	74.3%	62.4%	81.4%	81.5%
CCSC1=CC(=O)c2ccccc2C1=O	-41.9% (active)	91.4%	80.2%	54.9%	12.9%	2.56% (active)	117%	93.8%
Cc1ncc(C(=O)Nc2ccc(CN3CCN(C)CC3)c(C(F)(F)F)c2)cc1C#Cc1cnc(N)c2cnccc12	8.63% (active)	14.6%	6.4% (active)	-55.3% (active)	-73.7% (active)	-86.1% (active)	-1.5% (active)	9.54% (active)
COc1cc(/C=C2\C(=O)N(c3c(Cl)cccc3Cl)c3ccccc32)cc(OC)c1OCCCCCCn1c2ccccc2c(=O)c2ccccc21	89.6%	94.4%	103%	106%	92%	95.9%	112%	103%
CC[C@]12C=CCN3CC[C@@]4(c5ccc(OC)cc5N(C)[C@H]4[C@@](O)(C(=O)OC)[C@@H]1OC(=O)CCCN1CCOCC1)[C@@H]32	106%	105%	100%	105%	103%	101%	109%	107%
Cn1ccnc1C(=O)/C=C/c1ccc(C(=O)Nc2ccc(F)cc2)cc1	23.4%	-14.9% (active)	18.3%	4.13% (active)	19%	-81.5% (active)	-0.654% (active)	3.4% (active)
COc1cc(C2Cc3ncccc3-c3[nH]c(=O)c4cccnc4c32)cc(OC)c1OC (configuration not stated)	45.6%	40.6%	-50.3% (active)	26.7%	16%	13.8%	25.1%	23%
O=c1ccc2nc(C(F)(F)F)nn(-c3ccccc3)c-2c1	-40.8% (active)	69.2%	62.3%	-63.3% (active)	-49.3% (active)	35.2%	102%	96.8%
Cc1ccc(/C=C/C(=O)c2ccc(NC(=O)CSc3nc4c([nH]3)c(=O)n(C)c(=O)n4C)cc2)c(C)c1	37.2%	69.9%	60.7%	49%	39.8%	5.13% (active)	45.1%	37.5%
O=[N+]([O-])/C(=C\c1ccco1)c1ccccc1Cl	36.6%	9.05% (active)	75.6%	84.1%	38.4%	11.8%	94.9%	89.5%
O=C(Cn1nnc2ccccc21)Nc1ccc(-c2nc3ccccc3s2)cc1	66.9%	86.5%	95.9%	94.5%	28.9%	97.4%	93.7%	91.4%
O=C(N/N=C/c1ccc(Cl)cc1Cl)c1ccc2nc(-c3ccc(Cl)cc3)[nH]c2c1	-13.1% (active)	113%	38.8%	-28.3% (active)	-20% (active)	-1.88% (active)	3.69% (active)	-29.1% (active)
C[N+](C)(C/C=C/c1ccccc1)Cc1ccccc1	94.4%	96.1%	101%	100%	100%	95.5%	95.8%	95.4%
Fc1ccc(COc2ccc(Nc3ncnc4sc5c(c34)CCCC5)cc2)cc1	86.6%	99.1%	96.1%	92%	88.2%	93.7%	104%	90.1%
COc1cc(/C=C\c2cc(/C=C\c3ccc(O)c(OC)c3)n(C(=O)CNc3ccc(Cl)cc3)n2)ccc1O	31%	24.3%	-7.11% (active)	24.9%	13.8%	7.69% (active)	48.6%	20.2%
COc1ccc(C2=NN(C(C)=O)C(c3ccc(Oc4ccnc5cc(Cl)ccc45)c(OC)c3)C2)cc1 (configuration not stated)	16.2%	79.5%	57%	74.3%	37.6%	25%	57.2%	72.9%
CC(=O)Nc1c(Cl)cc(Cl)c2c1Cc1cc([N+](=O)[O-])ccc1-2	70.6%	92.7%	85.9%	80.6%	76.8%	45.8%	94.3%	86.4%
O=C1NC(=C(Cl)Cl)/C(=N/S(=O)(=O)NCCc2c[nH]c3ccccc23)N1	47.1%	9.16% (active)	25.1%	54.3%	14.2%	34.9%	98.3%	-4.6% (active)
CCCCCCNc1nc(NCCCCCC)c2[nH]c(NCCCCCC)nc2n1	33.3%	71.6%	67.5%	16.3%	20.9%	-35% (active)	46.6%	50.8%
COc1ccc2c(c1)c(-c1nonc1-c1c[nH]c3ccc(Br)cc13)cn2C	25.7%	63.6%	6.34% (active)	33.7%	24.9%	31.6%	38.7%	14.5%
